GPT2 inh: Primary qHTS assay for inhibitors of Glutamate pyruvate transaminase 2 (GPT2); Alanine aminotransferase 2 (Homo sapiens), Q8TD30; Recombinant GPT2, coupled pyruvate oxidase/HRP Amplex Red fluorescence; Potency, µM (series often up to 57.7 µM), most hits filed as inhibitors; 0.25% of 100,000 active; AID 1671188, 2021; further: nearly all actives have a fitted effect of over 60% in size
Target sequence (Q8TD30 whole entry, looked up): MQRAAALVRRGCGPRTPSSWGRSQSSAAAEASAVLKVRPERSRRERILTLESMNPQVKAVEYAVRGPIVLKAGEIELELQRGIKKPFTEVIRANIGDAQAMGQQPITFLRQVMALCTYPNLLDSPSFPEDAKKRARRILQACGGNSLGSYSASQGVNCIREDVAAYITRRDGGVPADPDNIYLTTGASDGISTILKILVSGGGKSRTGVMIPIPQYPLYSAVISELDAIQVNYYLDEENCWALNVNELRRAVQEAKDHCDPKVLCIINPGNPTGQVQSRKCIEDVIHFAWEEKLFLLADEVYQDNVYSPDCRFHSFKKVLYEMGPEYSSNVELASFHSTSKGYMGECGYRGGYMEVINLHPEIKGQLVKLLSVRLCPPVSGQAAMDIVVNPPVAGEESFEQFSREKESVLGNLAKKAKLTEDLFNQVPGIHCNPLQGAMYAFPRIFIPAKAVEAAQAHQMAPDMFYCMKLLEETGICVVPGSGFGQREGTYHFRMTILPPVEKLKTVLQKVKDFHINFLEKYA
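Fluorescence of coupled pyruvate oxidase/HRP/Amplex Red system (50uM Amplex, 30 min, dark) reports pyruvate formed by GPT2. Enzyme reaction: 10ng/uL GPT2, 2mM L-alanine, 250uM a-KG, 30 min room temperature, pH 7.5; 50uM AOA control.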
SNCA expr inh: Primary qHTS assay for inhibitors of alpha-synuclein gene (SNCA) expression. 0.17% of 140,000 active. HEK-293 SNCA-luciferase knock-in, luminescence, 24 h. Potency, µM (titrated, usually from 57.2 µM), hits mostly inhibitors; further: nearly all actives have a fitted effect of over 45% in size
SNCA viab count: GF-AFC viability counterscreen for inhibitors of alpha-synuclein gene (SNCA) expression; 0.12% of 150,000 active; Potency, µM (highest dose often 57.1 µM), usual class: cytotoxic; HEK-293-SNCA-luc viability, GF-AFC fluorescence, 24 h; AID 1671193, 2021; further: nearly all actives have a fitted effect of over 30% in size
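HEK-293-SNCA-luc cells (1500/well) plated 24 h, then exposed 24 h to a dilution series; GF-AFC added 30 min at 37C, fluorescence 405/540 nm; normalised to medium-only and DMSO wells, Hill fit.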
IP6K1 inhibitor: Primary qHTS assay for small molecule inhibitors of Inositol hexaphosphate kinase 1 (IP6K1); 0.81% of 140,000 active; IP6K1 kinase, ADP-Glo luminescence, 2 h; stronger effect = lower value; Inositol hexakisphosphate kinase 1 (Homo sapiens), Q92551; activity change, % (series mostly up to about 58 µM); in the data active means activity change below about -25%
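ADP-Glo luminescence measures ADP made by human IP6K1 during a 2 h RT reaction with ATP/IP6 (mix at 1.3 mM/130 uM); top library doses 57.5 and 19.1 uM final.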
Of the large screens only hits and unclear results are named; the others gave an inactive call; ! = not confirmed by another sample. This is a sample that favours compounds with a hit; in the whole collection about 1% have one here. Unless noted, the call rests on the fitted dose curve; in most records, active means well fitted curve in the direction sought with a large enough effect; inconclusive means small, poorly fitted or top-dose-only effect, or another doubt; inactive means no such curve, though single readings can be large; an effect the other way counts as inactive or inconclusive.

COCCn1cc(C(=O)NC2CCCc3c2[nH]c2ccccc32)c2ccccc2c1=O (configuration not stated)	GPT2 inh inconclusive, SNCA expr inh inconclusive
Cc1cccc2c1O[C@H]1[C@H](CO)CN([S+](=O)([O-])Cc3ccccc3)[C@@H]21	none (no result: GPT2 inh, SNCA expr inh, SNCA viab count)
Cc1ccc2nc(-c3ccsc3)c(Nc3ccc(C(C)C)cc3)n2c1	none (no result: GPT2 inh)
O=C(CCc1ccc(CC2CCN(Cc3c[nH]c4ccccc34)CC2)cc1)N1CCCC1	GPT2 inh inconclusive
COc1cc(Cl)ccc1-c1ccc(COc2ccc3c(cnn3CCC(=O)O)c2)cc1	none
Cc1ccc(OCc2nc(C3CN(C(=O)c4n[nH]c5ccccc45)C3)no2)cc1	none
CC(C)C(=O)Nc1ncc(-c2cc(C(F)F)nn2-c2c(Cl)cccc2Cl)s1	GPT2 inh 10µM!, SNCA viab count inconclusive
COc1ccc(NC(=O)N2CCc3c(C(=O)NC(C)C)cccc32)cc1	SNCA expr inh 3.5µM
CC(C)(O)Cn1c(NC(=O)c2ccc(-c3cn[nH]c3)s2)nc2cc(CN3CCOCC3)ccc21	SNCA expr inh 3.4µM, SNCA viab count inconclusive (no result: IP6K1 inhibitor)
O=C(Nc1nc2ccc(F)cc2s1)c1nc(S(=O)(=O)Cc2ccccc2F)ncc1Cl	SNCA expr inh inconclusive, SNCA viab count inconclusive, IP6K1 inhibitor -40 (no result: GPT2 inh)
CC(C)c1ccc(NC(=O)c2cc(S(=O)(=O)NCCc3ccccc3)ccc2F)cc1	SNCA expr inh inconclusive (no result: GPT2 inh)
CN(Cc1ccccc1)c1ccc2cc(S(=O)(=O)N3CCCCC3)ccc2n1	SNCA expr inh 25µM (no result: GPT2 inh)
COC(=O)c1ccc2c(c1)nc(NC(=O)c1ccccc1)n2CCCc1ccccc1	none (no result: SNCA expr inh)
Cc1ccc(-c2cccc(CN3CCCC3C(=O)N3CCC(C#N)CC3)c2)cc1Cl (configuration not stated)	none (no result: GPT2 inh, SNCA expr inh, SNCA viab count)
Cc1nn(-c2ccccc2)c2c1C(C)N(CC1CN(C(=O)NC3CCCC3)C1)C2=O (configuration not stated)	none (no result: GPT2 inh, SNCA expr inh, SNCA viab count)
CC(=O)NCCc1ccc(CC2CCN(S(=O)(=O)N(C)C)CC2)cc1	none
Cc1cccc(-n2nnnc2S(C)(=O)=O)c1	SNCA expr inh inconclusive, SNCA viab count 22µM (no result: GPT2 inh)
COc1ccc(F)cc1-c1ccc(CN2CCC(NC(=O)c3ccc(F)cc3)C2)cc1 (configuration not stated)	none (no result: GPT2 inh, SNCA expr inh, SNCA viab count)
Cc1ccc(Nc2ccnc(N3CCCC3C(=O)NCc3ccccc3Cl)n2)cc1 (configuration not stated)	none (no result: GPT2 inh, SNCA expr inh, SNCA viab count)
O=C(Cc1c[nH]c2ncc(-c3ccccc3Oc3ccccc3)cc12)N1CCOCC1	GPT2 inh inconclusive, SNCA expr inh inconclusive
CCCNc1cc(N2CCC(CCC(=O)NCc3ccccc3)CC2)ncn1	SNCA expr inh 2.5µM
O=C(Cc1c[nH]c2ncc(-c3ccc(Oc4ccccc4)cc3)cc12)N1CCOCC1	SNCA expr inh 25µM, SNCA viab count inconclusive
COc1ccccc1C(=O)N1CC(CN2C(=O)c3c(c(C)nn3-c3ccccc3)C2C2CC2)C1 (configuration not stated)	none (no result: GPT2 inh, SNCA expr inh, SNCA viab count)
CCOC(=O)[C@H]1C[C@]2(CCCCN(C)C2=O)N(C(=O)c2ccccc2)[C@H]1c1ccco1	none (no result: GPT2 inh, SNCA expr inh, SNCA viab count)
Cc1nc2cc(-c3cccc(F)c3)nn2c(C)c1CCC(=O)NC1CCCCC1	SNCA expr inh inconclusive (no result: GPT2 inh)
COc1ccc(NC(=O)Nc2cccc(-c3ccc(N4CCOCC4)nn3)c2)cc1F	SNCA expr inh 20µM
CC(C)c1nnc(NC(=O)c2nc(S(=O)(=O)Cc3ccccc3)ncc2Cl)s1	SNCA expr inh inconclusive, SNCA viab count 22µM (no result: GPT2 inh)
C/C=C(/C)C(=O)O[C@H]1[C@H](OC(=O)/C(C)=C\C)[C@@]23C(CC1(C)C)[C@]1(CCC4[C@@]5(C)CC[C@H](O[C@@H]6O[C@H](C(=O)O)[C@@H](O)[C@H](O[C@@H]7O[C@H](CO)[C@H](O)[C@H](O)[C@H]7O[C@@H]7O[C@@H](C)[C@H](O)[C@@H](O)[C@H]7O[C@@H]7OC[C@@H](O)[C@H](O)[C@H]7O)[C@H]6O[C@@H]6O[C@H](CO)[C@H](O)[C@H](O)[C@H]6O)C(C)(C)C5CC[C@@]4(C)[C@]1(C)C[C@H]2O)O[C@H]3O (some centres not stated)	SNCA viab count 3.6µM (no result: SNCA expr inh)
CCCNC(=O)CCC1CCN(c2cc(NCCC)ncn2)CC1	SNCA expr inh 3.2µM
COC(=O)NC1CCN(c2nccc(Nc3ccccc3OC)n2)CC1	none

From PubChem BioAssay
